Results on 60 sequences are retold here after the OligoGym collection.

Among the targets are NDUFC1; NEBL; NEFH; NDUFAB1; NLRP3; NMRAL1; NPBWR1; NTRK3; NUP54; ODF3L1; OTP; P2RY8; P4HA2; P4HB; P2RY6.
What all share (experiment): pooled miR-30 sensor sort-seq; sequence = guide strand
Common to all, as to details: shRNA
Note: reference of the scale not given here.

Consider TAGATCCACAAGAAGACAGTGG, for which, in the assay with NDUFC1, the sensor-assay potency score (higher = more potent) worked out at 0.0941.

Regarding TTTACAACTCAACAGATGGTGA, in the assay with NDUFC1, the sensor-assay potency score (higher = more potent) was -0.815.

TTATTTGGTCCTGACATTCTGT returned a sensor-assay potency score (higher = more potent) with NEBL of -0.142.

In the assay with NEFH, TATCTCTATATCCAGAGCCATC returned a sensor-assay potency score (higher = more potent) of -1.97.

Consider TACCTCTGTCTTTTCTTTGGGT, for which the sensor-assay potency score (higher = more potent) with NEFH came out at 0.0672.

The sequence TTTGGGTTTAGCGTCTTCCTTC yielded a sensor-assay potency score (higher = more potent) in the assay with NEFH of -0.21.

Regarding TTGTTTGATGAGATAGATCCAC, the sensor-assay potency score (higher = more potent) in the assay with NDUFC1 was -0.545.

On to TTCTTGTGGACACATTAACTTT, for which the sensor-assay potency score (higher = more potent) with NDUFAB1 was -1.46.

Sequence TTCAGGTGTATCTGCCACCGTG had a sensor-assay potency score (higher = more potent) with NEBL of -0.9.

In turn, TTTGATCGCACTGAAGGGCCGC showed a sensor-assay potency score (higher = more potent) in the assay with NDUFC1 of -0.255.

Regarding TTTTGTACTCTAAAATATCTTC, in the assay with NDUFC1, the sensor-assay potency score (higher = more potent) is -0.163.

As to TATTGCTAACAGAAATTCCTGT, the sensor-assay potency score (higher = more potent) in the assay with NEFH was found to be 0.67.

For TAGCTGTGAAGTCAGACCCTAA, the sensor-assay potency score (higher = more potent) in the assay with NEBL is -1.2.

For TTCGACAGCAGGTTCCTTCTTC, the sensor-assay potency score (higher = more potent) with NEFH is 0.393.

Turning to TTCAATAATAGGAACGCGCAGT, the sensor-assay potency score (higher = more potent) in the assay with NEBL is -0.234.

In the assay with NEFH, TAAGCTATCATAATTGTCCATC showed a sensor-assay potency score (higher = more potent) of -0.916.

With TTGAATCTACATGACATGCAAC, the sensor-assay potency score (higher = more potent) with NEBL is -0.738.

Regarding TTTGATGAGATAGATCCACAAG, in the assay with NDUFC1, the sensor-assay potency score (higher = more potent) is -1.07.

For TTGAAGTCGATCATTAGCGTGG, the sensor-assay potency score (higher = more potent) with NLRP3 is 0.548.

The sequence TTCTCATAAAGGTCTCTCCTGT showed a sensor-assay potency score (higher = more potent) with NLRP3 of -0.131.

As to TTCGTAGTCCTCAGGAGTCATC, the sensor-assay potency score (higher = more potent) with NMRAL1 is -1.71.

In the case of TTGGTCACGATGAAGGTGGCGT, the sensor-assay potency score (higher = more potent) with NMRAL1 is -0.0574.

Sequence ATCACCGCGTAGACAACTGGTA displayed a sensor-assay potency score (higher = more potent) with NPBWR1 of -0.96.

TTGTGGGTCACAGTGATAGGAG had a sensor-assay potency score (higher = more potent) with NTRK3 of -0.852.

In the assay with NTRK3, TCTCTGTAGTGAACTTCCGGTA displayed a sensor-assay potency score (higher = more potent) of -0.729.

The sequence TTATATCTTCTAGATCGTCTTT had a sensor-assay potency score (higher = more potent) with NUP54 of -0.236.

In the case of TTGTGCACAGTGACCTGCTGGA, the sensor-assay potency score (higher = more potent) with ODF3L1 stood at 0.448.

TGTCATGATCTATGTAGCCCGT showed a sensor-assay potency score (higher = more potent) with ODF3L1 of -0.612.

Turning to TTTATCTACACAAAACATCCTA, the sensor-assay potency score (higher = more potent) with OTP is 0.114.

Turning to TGGAACAGTCTAGAGAAGCAGG, the sensor-assay potency score (higher = more potent) in the assay with P2RY8 was -1.38.

As to TACTGTGAAGATGCTACTCTGA, the sensor-assay potency score (higher = more potent) with P2RY8 was -0.29.

In the assay with P4HA2, TATCTCGTCCTCATCAGTGGGG showed a sensor-assay potency score (higher = more potent) of 0.413.

The sequence TTAACGTTTTTTCTCTCTCTTC displayed a sensor-assay potency score (higher = more potent) in the assay with P4HA2 of -0.749.

Consider TAATCTTGGAAAGCTTGGCTTC, for which the sensor-assay potency score (higher = more potent) with P4HA2 is -0.909.

Regarding TACACGTGGTAGTAGCTCTTGC, the sensor-assay potency score (higher = more potent) in the assay with P2RY8 is -0.559.

The sequence TTTCTGATCATCGTCTTCCTCC registered a sensor-assay potency score (higher = more potent) with P4HB of 0.0481.

The sequence TTGACAGGCTGCTTGTCCCAGT yielded a sensor-assay potency score (higher = more potent) in the assay with P4HB of -0.656.

On to TTTAGGTTTTGCGATCTCCTTG, for which, in the assay with P4HA2, the sensor-assay potency score (higher = more potent) was -0.309.

For TTCTACATCACTCATGTAGTTA, in the assay with P4HA2, the sensor-assay potency score (higher = more potent) was -0.685.

Take TTAGGTTTTGCGATCTCCTTGA: the sensor-assay potency score (higher = more potent) in the assay with P4HA2 was determined as 0.73.

In turn, TTCCTGAAGAACTTGATGGTGG gave a sensor-assay potency score (higher = more potent) in the assay with P4HB of 0.134.

In the assay with P2RY8, TTCAGCTTTGGAACAGTCTAGA gave a sensor-assay potency score (higher = more potent) of -0.295.

TTCATTACTAAACCATCTCTGT returned a sensor-assay potency score (higher = more potent) in the assay with P2RY8 of -0.448.

TTAAGAAACGTCGCTAACCTAT: the sensor-assay potency score (higher = more potent) in the assay with P4HA2 is -0.763.

AGTTGCTTGAAGTTCTCGCGGT gave a sensor-assay potency score (higher = more potent) with P2RY6 of -0.308.

TAGACAGCTAACTCTGCTGCAG had a sensor-assay potency score (higher = more potent) with P4HA2 of -0.415.

On to TTCACCTCCAAAAATCTTCGGG, for which, in the assay with P4HB, the sensor-assay potency score (higher = more potent) came out at 0.109.

In the assay with P4HA2, TTGCCTGGTACTTGGTTCCTGG had a sensor-assay potency score (higher = more potent) of -0.843.

Regarding TTGGCAGTCGAGTCCATCTTGG, the sensor-assay potency score (higher = more potent) with P4HB was -1.06.

Regarding TTTTCCATCTTAAAACATGTGT, in the assay with P2RY8, the sensor-assay potency score (higher = more potent) was -0.223.

TTGTACCAGAACACAGCTGTAC registered a sensor-assay potency score (higher = more potent) with P4HA2 of -0.305.

In the case of TTTCTTAAAACCATCCAGCGTG, in the assay with P4HB, the sensor-assay potency score (higher = more potent) was -0.457.

For TTTCACTCAAAGCTCAACCAGT, the sensor-assay potency score (higher = more potent) with P2RY8 was 0.0389.

Turning to TCAACCAGTGAACAGACTGAGT, the sensor-assay potency score (higher = more potent) with P2RY8 was -1.22.

TATTTGGAGAACACGTCACTGT returned a sensor-assay potency score (higher = more potent) in the assay with P4HB of -0.00902.

TCGCGGTAGACACAGGTGGTGG gave a sensor-assay potency score (higher = more potent) with P2RY6 of -1.81.

Regarding TTGGAGAACACGTCACTGTTGG, the sensor-assay potency score (higher = more potent) in the assay with P4HB came to 0.0264.

For TTGCAGTGACCACACCATGGGG, in the assay with P4HB, the sensor-assay potency score (higher = more potent) is -1.18.

In turn, TTGAGGACGTCGAAGCAGGTGA gave a sensor-assay potency score (higher = more potent) with P2RY8 of -0.556.

TAGAACTCCACAAAGACGTTTT: in the assay with P4HB, the sensor-assay potency score (higher = more potent) was -0.145.
